In PubChem BioAssay AID1438 (Sanford-Burnham Center for Chemical Genomics, 2008):
Out of some 2,200 compounds screened, about 45 (2%) were called active. Not all results are given here. Measured potencies and affinities stand elsewhere. A number with no mark means an inactive call. No rule for the calls is given here.

molecular target: Runt-related transcription factor 1 (Homo sapiens) + Core-binding factor subunit beta (Homo sapiens) (UniProt Q01196+Q13951); assay: Runt domain/CBFb-SMMHC interaction disruptors – biochemical, TR-FRET (AID 1438); settings: at 20 µM, hits give high values
Sequence (Q01196 whole entry, looked up, the tested form may be a part): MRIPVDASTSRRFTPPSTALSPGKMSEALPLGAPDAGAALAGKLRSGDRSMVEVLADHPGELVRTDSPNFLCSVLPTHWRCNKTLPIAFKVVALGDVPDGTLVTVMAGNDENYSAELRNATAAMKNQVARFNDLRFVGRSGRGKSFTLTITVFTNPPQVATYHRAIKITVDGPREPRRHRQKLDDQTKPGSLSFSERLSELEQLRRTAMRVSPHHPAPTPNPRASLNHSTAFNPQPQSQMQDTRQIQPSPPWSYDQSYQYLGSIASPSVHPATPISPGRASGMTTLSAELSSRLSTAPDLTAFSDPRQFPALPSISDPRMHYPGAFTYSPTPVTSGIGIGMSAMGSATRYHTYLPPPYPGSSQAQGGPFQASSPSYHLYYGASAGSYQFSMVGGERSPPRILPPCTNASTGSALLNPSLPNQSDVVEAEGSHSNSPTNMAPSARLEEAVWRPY
Sequence (Q13951 whole entry, looked up, the tested form may be a part): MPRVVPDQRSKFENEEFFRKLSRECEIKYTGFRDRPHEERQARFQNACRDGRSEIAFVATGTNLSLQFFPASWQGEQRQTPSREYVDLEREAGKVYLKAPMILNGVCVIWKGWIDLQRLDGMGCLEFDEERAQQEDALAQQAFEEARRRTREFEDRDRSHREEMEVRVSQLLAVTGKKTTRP

Compound	inhibition
Cc1cccn2c(=O)c(/C=C(\C#N)C(=O)NC3CCS(=O)(=O)C3)c(N3CC(C)OC(C)C3)nc12 (centres undefined)	-39.6%
NS(=O)(=O)c1ccc(NC(=O)COC(=O)c2c3c(nc4ccccc24)/C(=C\c2ccc4c(c2)OCO4)CCC3)cc1	-24.4%
C=CCNc1sc(C(=O)c2cccs2)c(N)c1C#N	-0.1%
Cc1ccc(C(=O)c2sc3nc4c(cc3c2N)CCC4)cc1	13.7%
CCOC(=O)c1cc2c(=O)n3ccccc3nc2n(CCCOC)c1=NC(=O)c1cccnc1	47.6%
COc1ccc(Br)cc1C1NC(=O)c2c(sc3c2CCN(C)C3)N1 (centres undefined)	15%
CC(=O)N=c1c(C#N)cc2c(=O)n3cccc(C)c3nc2n1Cc1ccco1	-8.8%
CNC(=O)c1cc2c(ccc3ccccc32)oc1=N	2.9%
O=C(c1cc2ccccc2oc1=O)N1CCN(CCc2ccccc2)CC1	55.2% (active)
CCN(CC)c1ccc(/C=N\NC(=O)c2cccc3cc[nH]c23)cc1	5.9%
COC(=O)Cc1c(C)c2cc(Cl)c(OC(=O)c3ccco3)cc2oc1=O	19.4%
CCCOc1c(Br)cc(C2C3=C(CCCC3=O)N(C)C3=C2C(=O)CCC3)cc1OC	41.4%
CCOc1ccc2nc(NCCNC(=S)NCCCN(C)C)c(C#N)cc2c1	-5.8%
NNc1nc2sc3c(c2c(=O)n1C1CCCCC1)CCN(Cc1ccccc1)C3	-9.4%
CCN1/C(=C/C(=O)c2ccco2)Sc2ccccc21	15.1%
Clc1ccc(C2=NN(c3ccccc3)C(c3ccco3)C2)cc1 (centres undefined)	37.8%
Cc1ccc2[nH]cc(C(=O)CN3CCC4(CC3)OCCO4)c2c1	2.6%
CCN1CCc2c(C#N)c(N3CCOCC3)nc(NCc3ccccc3)c2C1	35.4%
Oc1c(C=NCc2ccccc2)sc2ccccc12	-12.8%
O=c1[nH]c2ccccc2n2c(-c3ccccc3)nnc12	84.1% (active)

Compound	inhibition
Cc1nc2c(c(=O)n1Cc1ccco1)c1nc3ccccc3nc1n2Cc1ccccc1	80.9% (active)
Cc1c2c(n3c(nc4ccccc43)c1C#N)N(CCCN(C)C)CC2	-5.5%
CCOC(=O)C1=C(Cc2ccc(C)cc2)C(=O)c2ccccc2C1=O	45.1%
CCOC(=O)c1cc2c(ccc3ccccc32)oc1=O	-0.5%
CC1=CC(c2ccccc2)n2nc(NS(=O)(=O)c3ccc(C)cc3)nc2N1 (centres undefined)	49.9%
CCCS(=O)(=O)c1c(S(=O)(=O)CCC)c2c(C)cccn2c1C(=O)N/N=C/c1cc(O)cc(O)c1	1.8%
CN(C)CCNc1c2c(c(C#N)c3nc4ccccc4n13)CCCC2	21.3%
CCOCCCn1c(=N)c(C(=O)NCc2ccc3c(c2)OCO3)cc2c(=O)n3cccc(C)c3nc21	1.9%
CC1=CC(c2ccc(Cl)cc2)n2nc(NC(=O)CCC(=O)O)nc2N1 (centres undefined)	-7.4%
c1ccn2c(c1)nc1c2nc2ccccn21	8.5%
CC(=O)N=c1c(C#N)cc2c(=O)n3cccc(C)c3nc2n1CCCOC(C)C	-10.3%
N#Cc1c2c(c(Nc3ccccc3)n3c1nc1ccccc13)CCC2	33.8%
Cc1ccc(S(=O)(=O)c2cc3c(=O)n4cccc(C)c4nc3n(Cc3ccco3)c2=N)cc1C	47.5%
CCOC(=O)C1=C(CSc2nc3c(cc2C#N)CN(C)CC3)OC(N)=C(C#N)C1c1ccncc1 (centres undefined)	35.4%
O=C1C2C3C=CC(CO)(O3)C2C(=O)N1c1ccc(-c2ccccc2)cc1 (centres undefined)	27.4%
CCOC(=O)c1sc(-c2ccc(Cl)cc2)nc1O	-7.6%
CCC(C)n1c(=N)c(C#N)cc2c(=O)n3cccc(C)c3nc21 (centres undefined)	-18.9%
CC(=O)Nc1sc2c(c1C(N)=O)CCN(Cc1ccccc1)C2	-0.2%
CC(C)N1CCc2c(sc(NC(=S)NC(=O)c3ccccc3)c2C#N)C1	21.2%
COc1ccc(OC)c(N=c2ssnc2Cl)c1	-11.1%

Compound	inhibition
CCOC(=O)c1c(NC(=O)CSc2ncccn2)sc2c1CCN(Cc1ccccc1)C2	-5.3%
CCCCNC(=O)c1cc2c(=O)n3cccc(C)c3nc2n(Cc2ccccc2)c1=N	33.9%
CCCn1c(C)nc2c(c1=O)c1nc3ccccc3nc1n2CCC1=CCCCC1	36.3%
CCCn1c(=NC(=O)c2c(-c3c(F)cccc3Cl)noc2C)c(C(=O)OCC)cc2c(=O)n3ccccc3nc21	-16.8%
COCCCNC(=O)c1cc2c(=O)n3cc(C)ccc3nc2nc1NCC1CCCO1 (centres undefined)	-2.6%
CCOC(=O)Cc1csc(/N=C/c2c(O)n(-c3ccc(C)c(C)c3)c(=O)c3ccccc23)n1	5%
N#Cc1c(NC(=O)CSc2ncc(-c3ccccc3)n2CC2CCCO2)sc2c1CCCC2 (centres undefined)	-3.3%
CCOc1ccc2nc(NCCNC(=O)CC)c(C#N)cc2c1	33.5%
CCn1c(=N)c(S(=O)(=O)c2ccccc2)cc2c(=O)n3ccccc3nc21	-19.8%
N#Cc1c(N)n(-c2cccc(C(=O)O)c2)c2nc3ccccc3nc12	-8.2%
CC(=O)Nc1nc2n(n1)C(c1ccc(Cl)cc1)C=C(C)N2 (centres undefined)	45.7%
Cc1cccn2c(=O)c3cc(C(=O)NCC4CCCO4)c(=N)n(CCN4CCOCC4)c3nc12 (centres undefined)	11.3%
CCn1nc(NC(=O)C2CCCO2)c2cc3cccc(C)c3nc21 (centres undefined)	2.1%
O=c1[nH]c2ccccc2nc1/C=C/c1ccccc1	-5.7%
CCN1C=C(C(=O)OC)C(c2cccc(OC)c2OC)C(C(=O)OC)=C1	-23.2%
Cc1ccc2nc3c(cc(S(=O)(=O)c4ccccc4)c(=N)n3Cc3ccco3)c(=O)n2c1	-7.9%
COc1c(O)ccc2c1CN1CCc3cc4c(cc3C1C2)OCO4 (centres undefined)	-9.6%
CNc1sc(C(=O)c2cccs2)c(N)c1-c1nc2ccccc2s1	35.8%
Cn1c(C(=O)NCCC2=CCCCC2)cc2c(=O)n3ccccc3nc21	34.3%
